Records with an inconclusive call do not appear. Entries that show only a call come without a potency. Calls of active or inactive are those of the source. Unless noted, calls follow the shape of the dose curve; as a rule, active = well fitted curve in the direction sought with a large enough effect; inconclusive = small, poorly fitted or top-dose-only effect, or another doubt; inactive = no such curve, though single readings can be large; an effect the other way counts as inactive or inconclusive.
Assays:
[1] = Cytometric Cell-Based qHTS for Inhibitors of the mTORC1 Signaling Pathway in MEF (Tsc2-/-, p53-/-) Cells (AID 2660);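 also: Tsc2 and p53 null MEFs carrying empty vector with compound for 24 h; percent of cells above a phospho-rpS6 to PI ratio cutoff in each well; series mostly up to about 38 µM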
In short: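 Immunofluorescence qHTS of rpS6 Ser235/236 phosphorylation: MEFs (Tsc2-/-, p53-/-) treated 24 h, 37 C, in DMEM + 10% FBS. Alexa-488 signal normalized to PI count, referenced to rapamycin (7.5 nM) and DMSO; PI cell number recorded for viability.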

[2] = High Content Imaging Cell-Based qHTS for Inhibitors of the mTORC1 Signaling Pathway in MEF (Tsc2-/-, p53-/-) Cells (AID 2666);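 also: percent of cells scored positive for phospho-rpS6 Ser235/236 immunostaining by imaging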
In short: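 Cells were plated, dosed with compound after 24 hrs, and incubated another 24 hrs at 37 degree Celsius. Fixed cells were immunostained for phospho-rpS6 Ser235/236 and counterstained, and the normalized signal was scored as % active cells against rapamycin and DMSO controls.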

[3] = High Content Imaging Cell-Based qHTS for Inhibitors of the mTORC1 Signaling Pathway in MEF Cells (AID 2667);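 also: Tsc2-/- p53-/- MEFs stably re-expressing wild-type Tsc2 exposed 24 h; series mostly up to about 38 µM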
In short: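 Immunofluorescence for rpS6 phosphorylation in MEFs of Tsc2-/-, p53-/- background rescued with WT Tsc2. Compound exposure lasted 24 hrs. Inhibition was scored against rapamycin-treated control wells.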

[4] = Cytometry Cell-Based qHTS for Inhibitors of the mTORC1 Signaling Pathway in MEF cells (AID 2668);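 also: Tsc2-/- p53-/- mouse embryonic fibroblasts stably re-expressing wild-type Tsc2; percent cells positive for phospho-rpS6 Ser235/236 relative to propidium iodide stain; series mostly up to about 38 µM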
In short: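 Tsc2-/-, p53-/- MEFs re-expressing WT Tsc2; cpd 24 hrs, 37 degree Celsius; PFA fix, Alexa-488 p-rpS6 (Ser235/236) Ab 2 hrs RT, PI counterstain; Acumen 488nm scan; p-S6/PI ratio → % positive cells; PI count = viability.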

[5] = target: Ubiquitin carboxyl-terminal hydrolase 2 (Homo sapiens) (UniProt O75604); assay: qHTS Validation Assay for Inhibitors of Ubiquitin-specific Protease USP2a Using CHOP2 as the Reporter (AID 463106)
Ubiquitin carboxyl-terminal hydrolase 2 (Homo sapiens), sequence (O75604 whole entry, looked up): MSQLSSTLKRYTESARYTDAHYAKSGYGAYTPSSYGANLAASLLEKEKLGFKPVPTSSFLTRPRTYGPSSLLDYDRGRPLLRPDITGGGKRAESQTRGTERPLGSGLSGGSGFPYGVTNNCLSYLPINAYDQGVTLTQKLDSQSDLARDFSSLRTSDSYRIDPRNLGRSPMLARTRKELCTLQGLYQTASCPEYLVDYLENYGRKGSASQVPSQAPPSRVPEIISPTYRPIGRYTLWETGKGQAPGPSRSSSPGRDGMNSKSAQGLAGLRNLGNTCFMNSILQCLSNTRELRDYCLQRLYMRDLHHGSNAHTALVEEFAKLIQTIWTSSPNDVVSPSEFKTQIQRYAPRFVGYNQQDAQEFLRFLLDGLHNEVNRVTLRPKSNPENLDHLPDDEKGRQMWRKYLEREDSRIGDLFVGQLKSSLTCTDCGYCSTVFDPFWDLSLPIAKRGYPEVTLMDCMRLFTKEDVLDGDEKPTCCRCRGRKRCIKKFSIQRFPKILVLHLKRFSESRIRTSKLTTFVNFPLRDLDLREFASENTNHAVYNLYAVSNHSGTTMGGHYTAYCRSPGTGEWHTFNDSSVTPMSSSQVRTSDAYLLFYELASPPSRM
In short: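 10nM USP2 core + cpd, 30min RT; add 25nM Ub-CHOP2/25nM substrate; 60min RT; FI 485/531nm. Buffer Tris pH 8.0, CaCl2, BME, CHAPS. Norm. to NEM = 100% inhibition; time-zero read flags fluorescent artifacts.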

[6] = target: DNA polymerase III PolC-type (Bacillus subtilis (strain 168)) (UniProt P13267); assay: qHTS Validation Assay for the Inhibitors of DNA Replication in Gram-Positive Bacteria (AID 485295);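 also: reconstituted holoenzyme with PolC plus beta clamp SSB and primase; PicoGreen fluorescence of double-stranded DNA made on primed circular M13 template; series mostly up to about 57 µM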
DNA polymerase III PolC-type (Bacillus subtilis (strain 168)), sequence (P13267 whole entry, looked up): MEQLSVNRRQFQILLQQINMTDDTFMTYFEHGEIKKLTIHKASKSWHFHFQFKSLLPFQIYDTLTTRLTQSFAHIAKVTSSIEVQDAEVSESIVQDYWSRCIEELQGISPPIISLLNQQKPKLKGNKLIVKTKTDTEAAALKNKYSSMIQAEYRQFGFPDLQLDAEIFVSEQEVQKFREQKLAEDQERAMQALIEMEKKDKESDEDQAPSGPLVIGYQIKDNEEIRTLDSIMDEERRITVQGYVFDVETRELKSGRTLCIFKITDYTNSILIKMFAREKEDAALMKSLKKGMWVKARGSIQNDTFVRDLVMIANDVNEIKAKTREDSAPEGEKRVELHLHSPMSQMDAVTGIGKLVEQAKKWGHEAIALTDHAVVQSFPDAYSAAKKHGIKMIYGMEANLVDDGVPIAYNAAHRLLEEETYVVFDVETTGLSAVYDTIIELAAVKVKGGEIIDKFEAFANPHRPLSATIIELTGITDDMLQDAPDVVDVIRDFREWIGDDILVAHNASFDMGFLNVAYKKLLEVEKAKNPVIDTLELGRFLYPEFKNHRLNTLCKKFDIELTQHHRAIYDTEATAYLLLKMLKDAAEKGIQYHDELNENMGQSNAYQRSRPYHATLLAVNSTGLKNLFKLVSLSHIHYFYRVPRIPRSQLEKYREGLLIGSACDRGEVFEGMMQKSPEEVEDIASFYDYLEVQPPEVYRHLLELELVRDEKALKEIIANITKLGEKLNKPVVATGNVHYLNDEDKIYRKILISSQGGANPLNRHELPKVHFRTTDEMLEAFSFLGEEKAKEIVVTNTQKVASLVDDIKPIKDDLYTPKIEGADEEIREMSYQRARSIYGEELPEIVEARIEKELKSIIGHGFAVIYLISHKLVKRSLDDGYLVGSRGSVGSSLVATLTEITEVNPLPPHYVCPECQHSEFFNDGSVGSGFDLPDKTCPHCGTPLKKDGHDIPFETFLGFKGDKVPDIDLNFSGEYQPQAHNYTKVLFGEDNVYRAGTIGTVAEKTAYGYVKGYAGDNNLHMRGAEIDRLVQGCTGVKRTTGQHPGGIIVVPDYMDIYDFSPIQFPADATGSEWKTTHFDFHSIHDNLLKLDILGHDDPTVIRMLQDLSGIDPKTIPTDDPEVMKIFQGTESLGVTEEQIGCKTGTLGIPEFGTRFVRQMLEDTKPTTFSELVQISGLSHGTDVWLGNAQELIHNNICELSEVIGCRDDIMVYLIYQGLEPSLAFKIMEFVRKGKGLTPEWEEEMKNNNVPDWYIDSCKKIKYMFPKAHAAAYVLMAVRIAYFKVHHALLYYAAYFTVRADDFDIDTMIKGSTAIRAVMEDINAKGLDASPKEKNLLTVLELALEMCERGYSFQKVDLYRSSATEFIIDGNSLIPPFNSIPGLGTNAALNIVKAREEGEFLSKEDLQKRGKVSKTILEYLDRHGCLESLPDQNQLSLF
In short: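 First, compound is mixed with the reconstituted replication complex and held at room temperature. Next, circular single-stranded M13Gori with nucleotides starts synthesis. Finally, PicoGreen in EDTA halts the reaction and stains double-stranded product for fluorescence reading.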

[7] = target: Tumor susceptibility gene 101 protein (Homo sapiens) (UniProt Q99816); assay: qHTS Validation Assay for Iinhibitors of HIV-1 Budding by Blocking the Interaction of PTAP/TSG101 (AID 485342; calls by dose curve)
Tumor susceptibility gene 101 protein (Homo sapiens), sequence (Q99816 whole entry, looked up, the tested form may be a part): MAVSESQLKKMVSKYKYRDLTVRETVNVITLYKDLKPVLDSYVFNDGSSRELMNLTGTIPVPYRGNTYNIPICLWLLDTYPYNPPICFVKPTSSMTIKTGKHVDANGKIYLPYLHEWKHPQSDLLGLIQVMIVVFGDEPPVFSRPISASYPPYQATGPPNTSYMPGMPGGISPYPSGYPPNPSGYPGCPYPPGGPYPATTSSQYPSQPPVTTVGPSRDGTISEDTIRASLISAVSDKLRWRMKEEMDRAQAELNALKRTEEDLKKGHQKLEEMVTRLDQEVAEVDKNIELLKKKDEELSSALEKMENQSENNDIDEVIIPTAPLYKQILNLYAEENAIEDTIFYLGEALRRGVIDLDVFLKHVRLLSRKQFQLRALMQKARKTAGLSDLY
In short: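 Binding of a FITC-tagged PTAP-motif peptide (50 nM) to the Tsg101 binding domain (10 uM) is monitored by fluorescence polarization. Compounds are pin-delivered before peptide addition, and incubation runs 20 min at room temperature.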

[8] = qHTS Validation Assay to Find Inhibitors of Chronic Active B-Cell Receptor Signaling (AID 485345; active = well fitted curve in the direction sought with a large enough effect in the main read-out, with a control signal flat, not every such curve was filed as active)
In short: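 Read-out: ratio of filter-corrected green (IkappaBalpha fusion) to red (native) luciferase signal in doxycycline-induced TMD8 cells after 4 h at 37C. Titration spanned 46 uM–3 nM; Data were normalised to basal cells and 10 uM MG-132 wells.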

[9] = target: Beta-2 adrenergic receptor (Homo sapiens) (UniProt P07550); assay: qHTS validation assay of beta-arrestin-biased ligands of beta2-adrenergic receptor (AID 485366)
In short: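 Arrestin-recruitment (Tango) reporter: ligand-bound beta2-AR recruits beta-arrestin, releasing tTA, which upregulates luciferase. Titrations of up to 46 microM incubated 18 hr at 37 degrees C before luminescent readout.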

[10] = target: Thioredoxin reductase 1, cytoplasmic (Rattus norvegicus) (UniProt O89049); assay: qHTS Assay for Substrates of Mammalian Selenoprotein Thioredoxin Reductase 1 (TrxR1) (AID 488772);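 also: NADPH fluorescence in the first read after selenite addition and not the 8 min delta; series mostly up to about 57 µM; a drop in NADPH fluorescence below the no-compound background marks a TrxR1 substrate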
In short: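 Quantitative HTS in Tris-HCl buffer at pH 7.5 with EDTA and Tween-20, using rat TrxR1, 400 uM NADPH and 400 uM selenite (final). A fall in initial NADPH fluorescence relative to background marked substrate behaviour.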

[11] = target: Flap endonuclease 1 (Homo sapiens) (UniProt P39748); assay: qHTS Validation Assay for the Inhibitors of Human Flap endonuclease 1 (FEN1) (AID 488816)
Flap endonuclease 1 (Homo sapiens), sequence (P39748 whole entry, looked up): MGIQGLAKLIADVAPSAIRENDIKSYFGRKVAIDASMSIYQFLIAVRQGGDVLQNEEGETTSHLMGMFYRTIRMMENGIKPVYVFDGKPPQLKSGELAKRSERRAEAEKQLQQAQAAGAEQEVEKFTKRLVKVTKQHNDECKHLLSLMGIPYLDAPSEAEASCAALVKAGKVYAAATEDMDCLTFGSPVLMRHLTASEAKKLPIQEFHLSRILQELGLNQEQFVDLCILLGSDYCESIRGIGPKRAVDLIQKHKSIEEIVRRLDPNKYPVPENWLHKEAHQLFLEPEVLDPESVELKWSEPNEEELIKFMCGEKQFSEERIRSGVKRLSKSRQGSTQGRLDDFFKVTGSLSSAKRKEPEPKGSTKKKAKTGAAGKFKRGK
In short: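 Readings taken at 0 and 15 min after starting the reaction with 50 nM (final) substrate supplied the signal. Compounds had first sat with 10 nM FEN1 reagent for 15 min at room temperature. Values come from Hill-equation concentration-response fits.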

[12] = target: Chromobox protein homolog 1 (Homo sapiens) (UniProt P83916); assay: qHTS Validation Assay for Inhibitors of HP1-beta Chromodomain Interactions with Methylated Histone Tails (AID 488953); also: nearly all actives have a fitted effect of over 50% in size; also: potency is read from the fitted curve at half-maximal effect
Chromobox protein homolog 1 (Homo sapiens), sequence (P83916 whole entry, looked up): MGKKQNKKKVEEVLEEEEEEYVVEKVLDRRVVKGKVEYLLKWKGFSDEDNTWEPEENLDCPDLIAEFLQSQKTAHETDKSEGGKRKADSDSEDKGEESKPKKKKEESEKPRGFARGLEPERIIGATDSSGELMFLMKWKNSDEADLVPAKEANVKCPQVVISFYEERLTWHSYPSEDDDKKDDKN
In short: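 HP1-beta (50 nM) was preincubated 30 min at room temperature with biotinylated H3(1-18)K9me3 peptide (50 nM) in PBS pH 7.4, 0.01% Tween-20, then with compounds 30 min. AlphaScreen signal was read after streptavidin donor/nickel chelate acceptor beads (10 ug/mL final).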

[13] = target: Methanococcus maripaludis chaperonin (MmCpn) (UniProt Q6LX38); assay: High-Throughput Screening for Modulators of Cytosolic Chaperonin Activity: MmCpn Primary Screen (AID 488978);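 also: 50 nM MmCpn enzyme hydrolysing 30 µM ATP at 37 °C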
Methanococcus maripaludis chaperonin (MmCpn), sequence (Q6LX38 1-543): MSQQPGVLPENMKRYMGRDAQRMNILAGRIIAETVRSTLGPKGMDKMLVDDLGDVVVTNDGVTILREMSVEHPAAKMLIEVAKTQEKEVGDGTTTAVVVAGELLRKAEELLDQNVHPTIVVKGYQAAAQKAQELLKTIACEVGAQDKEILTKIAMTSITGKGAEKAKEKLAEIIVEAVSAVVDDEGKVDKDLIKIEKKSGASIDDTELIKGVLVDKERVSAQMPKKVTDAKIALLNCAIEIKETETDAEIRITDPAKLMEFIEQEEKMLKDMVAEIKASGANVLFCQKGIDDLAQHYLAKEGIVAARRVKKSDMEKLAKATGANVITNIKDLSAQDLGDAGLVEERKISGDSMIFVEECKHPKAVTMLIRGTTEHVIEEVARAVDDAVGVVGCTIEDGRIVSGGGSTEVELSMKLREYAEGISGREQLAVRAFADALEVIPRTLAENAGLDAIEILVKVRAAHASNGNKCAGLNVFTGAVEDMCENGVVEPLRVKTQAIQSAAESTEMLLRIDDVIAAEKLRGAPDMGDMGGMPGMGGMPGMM
In short: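 Steps: chaperonin 50 nM final; add compound, 5 min RT; start with ATP, 30 uM final; hold 10 min at 37C; add ADP Transcreener HTRF reagent, 5 min; read ex 320, em 590 and 665 nm.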

[14] = Validation screen for small molecules that induce DNA re-replication in MCF 10A normal breast cells (AID 463097); also: nearly all actives have a fitted effect of over 60% in size
In short: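 Image-based qHTS: normal breast cells are incubated with compound for 48 hr, stained with Hoechst, and scanned for total nuclear fluorescence. Compounds raising the fraction of nuclei with elevated DNA content count as re-replication inducers.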

[15] = target: ATP-dependent 6-phosphofructokinase (Trypanosoma brucei brucei) (UniProt O15648); assay: qHTS Validation Assay to Find Inhibitors of T. brucei phosphofructokinase (AID 485368)
ATP-dependent 6-phosphofructokinase (Trypanosoma brucei brucei), sequence (O15648 whole entry, looked up): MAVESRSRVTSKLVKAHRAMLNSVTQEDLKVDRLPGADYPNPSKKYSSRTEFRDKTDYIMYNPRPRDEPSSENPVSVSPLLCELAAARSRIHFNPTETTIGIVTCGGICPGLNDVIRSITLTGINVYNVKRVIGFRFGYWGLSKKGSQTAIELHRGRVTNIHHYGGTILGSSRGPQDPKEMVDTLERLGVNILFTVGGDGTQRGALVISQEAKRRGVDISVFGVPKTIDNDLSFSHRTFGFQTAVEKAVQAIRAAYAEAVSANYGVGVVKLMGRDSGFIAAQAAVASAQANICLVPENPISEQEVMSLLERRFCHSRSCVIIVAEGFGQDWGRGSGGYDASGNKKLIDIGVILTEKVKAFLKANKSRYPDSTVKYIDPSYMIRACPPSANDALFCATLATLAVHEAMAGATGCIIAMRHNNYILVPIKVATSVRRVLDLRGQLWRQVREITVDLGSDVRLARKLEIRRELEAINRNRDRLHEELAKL
In short: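 Steps: substrate mix (0.5 mM F6P, 0.1 mM ATP, MgCl2, TEA pH 8.0); compound; 1.25 nM T. brucei PFK; 45 min RT; ATP depletion 10 min; ADP-to-ATP detection 10 min; luminescence read; curve fitting and classification.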

[16] = Quantitative high throughput screen for delayed death inhibitors of the malarial parasite plastid, 96 hour incubation (AID 488745); also: series mostly up to about 29 µM; nearly all actives have a fitted effect of over 70% in size
In short: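 P. falciparum carrying an integrated firefly luciferase reporter, grown in erythrocytes (2% hematocrit, 0.1% parasitemia final) in RPMI 1640/0.5% Albumax, was exposed to compound for 96 h (two generations) at 37 C, 5% CO2. Luminescence decrease indicated growth inhibition.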

[17] = Quantitative high throughput screen for delayed death inhibitors of the malarial parasite plastid, 48 hour incubation (AID 488752); also: nearly all actives have a fitted effect of over 65% in size
In short: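 Erythrocytes infected with P. falciparum carrying an integrated firefly luciferase reporter (2% hematocrit, 0.1% parasitemia final) were exposed to compounds in RPMI 1640/0.5% Albumax for 48 h at 37 C, 5% CO2. Growth inhibition was scored as reduced luminescence.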

[18] = target: Thioredoxin reductase 1, cytoplasmic (Rattus norvegicus) (UniProt O89049); assay: qHTS Assay for Inhibitors of Mammalian Selenoprotein Thioredoxin Reductase 1 (TrxR1) (AID 488773); conditions: Potency: inhibition;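 also: drop in NADPH fluorescence over an 8 min run after selenite addition; series mostly up to about 57 µM; nearly all actives have a fitted effect of over 40% in size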
In short: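 Steps: enzyme (90 nM) plus NADPH (400 uM final), 5 min at ~22 deg C; compound added, 15 min; selenite (400 uM final) added; fluorescence followed for 8 min. Concentration-response curves derived from the normalized delta values.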

[19] = target: M-phase phosphoprotein 8 (Homo sapiens) (UniProt Q99549); assay: qHTS Validation Assay for Inhibitors for MPP8 Chromodomain Interactions with Methylated Histone Tails (AID 488949);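 also: 50 nM MPP8 with 50 nM peptide preformed then compounds added for 30 min; AlphaScreen signal from MPP8 chromodomain bound to biotinylated H3K9me3 peptide; top concentration of the series differs between compounds; nearly all actives have a fitted effect of over 55% in size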
M-phase phosphoprotein 8 (Homo sapiens), sequence (Q99549 whole entry, looked up): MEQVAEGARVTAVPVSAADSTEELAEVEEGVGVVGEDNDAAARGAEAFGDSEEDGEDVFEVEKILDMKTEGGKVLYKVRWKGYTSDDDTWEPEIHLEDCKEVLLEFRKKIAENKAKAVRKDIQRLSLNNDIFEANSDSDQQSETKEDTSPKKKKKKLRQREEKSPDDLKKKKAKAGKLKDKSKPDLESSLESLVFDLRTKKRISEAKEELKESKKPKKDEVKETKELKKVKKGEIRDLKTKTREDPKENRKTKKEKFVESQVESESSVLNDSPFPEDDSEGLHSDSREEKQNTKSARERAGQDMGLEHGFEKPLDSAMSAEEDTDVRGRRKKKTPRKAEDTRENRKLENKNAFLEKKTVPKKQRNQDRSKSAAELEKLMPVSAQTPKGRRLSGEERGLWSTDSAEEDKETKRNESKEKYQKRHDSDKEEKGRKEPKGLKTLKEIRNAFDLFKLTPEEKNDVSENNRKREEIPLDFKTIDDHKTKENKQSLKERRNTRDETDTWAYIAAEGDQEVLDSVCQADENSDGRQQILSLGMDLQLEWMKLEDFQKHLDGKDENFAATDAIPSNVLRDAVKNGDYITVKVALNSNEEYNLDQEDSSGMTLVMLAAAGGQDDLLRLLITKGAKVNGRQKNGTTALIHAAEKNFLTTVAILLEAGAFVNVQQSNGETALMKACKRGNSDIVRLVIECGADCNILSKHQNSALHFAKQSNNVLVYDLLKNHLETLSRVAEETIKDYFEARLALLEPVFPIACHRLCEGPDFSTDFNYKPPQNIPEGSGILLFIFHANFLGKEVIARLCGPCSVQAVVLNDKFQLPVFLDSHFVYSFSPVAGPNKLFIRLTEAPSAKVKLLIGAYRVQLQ
In short: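 50 nM MPP8 + 50 nM b-H3K9me3 peptide, PBS pH 7.4/0.01% Tween-20, 30 min RT; + cpd 30 min RT; + AlphaScreen donor/Ni-chelate acceptor beads 10 ug/mL final, 30 min dark; luminescence read.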

Structure (SMILES) | outcome [1] | Potency [2] | Potency [3] | Potency [4] | Potency [5] | Potency [6] | outcome [7] | outcome [8] | outcome [9] | outcome [10] | Potency [11] | Potency [12] | outcome [13] | Potency [14] | Potency [15] | Potency [16] | Potency [17] | Potency [18] | Potency [19]
C[C@H](NC(=O)/C(C#N)=C/c1ccc(O)c(O)c1)c1ccccc1 | inactive | inactive | inactive | inactive | inactive | inactive | inactive | inactive | inactive | inactive | inactive | 31.6 µM (active) | inactive |  |  |  |  |  | 
NC(N)=N[C@@H](CCC(=O)O)C(=O)O | inactive | inactive | inactive | inactive |  |  | inactive | inactive | inactive | inactive | inactive |  | inactive | inactive | inactive | inactive | inactive | inactive | inactive
Nc1nc2c(cnn2CCc2ccccc2)c2nc(-c3ccco3)nn12 | inactive | inactive | inactive | inactive | inactive | inactive | inactive |  | inactive | inactive | inactive |  | inactive |  |  |  |  | inactive | inactive
Cc1cc(Cn2cnc3c2C[C@@H](C(=O)O)N(C(=O)C(c2ccccc2)c2ccccc2)C3)ccc1N | inactive | inactive | inactive | inactive | inactive | inactive | inactive | inactive | inactive | inactive | inactive |  | inactive |  | inactive |  |  | inactive | inactive
CN1CCc2cc(Cl)c(O)cc2[C@@H](c2ccccc2)C1 | inactive | inactive | inactive | inactive | inactive | inactive | inactive |  |  |  | inactive | inactive | inactive |  | inactive |  |  | inactive | inactive
CN(C)CCCc1cc(C(=O)Nc2ccc(-c3ccncc3)cc2)ccc1O | inactive | inactive | inactive | inactive | inactive | inactive | inactive |  | inactive | inactive | inactive |  | inactive |  | inactive |  |  |  | inactive
CSc1nc(N)c2ncn([C@@H]3O[C@H](COP(=O)(O)OP(=O)(O)O)C(O)[C@H]3O)c2n1 (stereo not given in full) | inactive | inactive | inactive | inactive | inactive | inactive | inactive |  | inactive | inactive | inactive |  | inactive |  |  |  |  | inactive | inactive
O=C(O)/C(=C/c1c(C(=O)O)[nH]c2cc(Cl)cc(Cl)c12)c1ccccc1 | inactive | inactive | inactive | inactive |  | inactive | inactive |  | inactive | inactive | inactive |  | inactive | inactive |  |  |  | inactive | inactive
Nc1ncnc2c1nc(Br)n2C1OC2COP(=O)(O)O[C@@H]2C1O (stereo not given in full) | inactive | inactive | inactive | inactive | inactive | inactive | inactive | inactive | inactive | inactive | inactive | inactive | inactive |  | inactive |  |  | inactive | inactive
